Structures are written as SMILES. Several values for one entry are separate records, joined by “and”; a condition that tells them apart may be missing. Equal entries are not always repeated. In all, about 390,000 compounds went through this assay and about 820 (0.21%) were called active. Inconclusive results (about 3%) are left out. Calls follow the shape of the dose curve; as a rule, active = well fitted inhibition curve with a large enough effect; inconclusive = small, poorly fitted or top-dose-only effect, or another doubt; inactive = no such curve, though single readings can be large or run the other way. The entries come from a sample that favours actives as a whole. Where a structure was tested more than once in an assay, its records may differ in their call.
% is scaled to controls: 0 for no effect and ±100 for the full control effect; potency is read from the fitted curve at half-maximal effect.

Sequence of Histone acetyltransferase KAT2A (Homo sapiens) (Q92830 whole entry, looked up): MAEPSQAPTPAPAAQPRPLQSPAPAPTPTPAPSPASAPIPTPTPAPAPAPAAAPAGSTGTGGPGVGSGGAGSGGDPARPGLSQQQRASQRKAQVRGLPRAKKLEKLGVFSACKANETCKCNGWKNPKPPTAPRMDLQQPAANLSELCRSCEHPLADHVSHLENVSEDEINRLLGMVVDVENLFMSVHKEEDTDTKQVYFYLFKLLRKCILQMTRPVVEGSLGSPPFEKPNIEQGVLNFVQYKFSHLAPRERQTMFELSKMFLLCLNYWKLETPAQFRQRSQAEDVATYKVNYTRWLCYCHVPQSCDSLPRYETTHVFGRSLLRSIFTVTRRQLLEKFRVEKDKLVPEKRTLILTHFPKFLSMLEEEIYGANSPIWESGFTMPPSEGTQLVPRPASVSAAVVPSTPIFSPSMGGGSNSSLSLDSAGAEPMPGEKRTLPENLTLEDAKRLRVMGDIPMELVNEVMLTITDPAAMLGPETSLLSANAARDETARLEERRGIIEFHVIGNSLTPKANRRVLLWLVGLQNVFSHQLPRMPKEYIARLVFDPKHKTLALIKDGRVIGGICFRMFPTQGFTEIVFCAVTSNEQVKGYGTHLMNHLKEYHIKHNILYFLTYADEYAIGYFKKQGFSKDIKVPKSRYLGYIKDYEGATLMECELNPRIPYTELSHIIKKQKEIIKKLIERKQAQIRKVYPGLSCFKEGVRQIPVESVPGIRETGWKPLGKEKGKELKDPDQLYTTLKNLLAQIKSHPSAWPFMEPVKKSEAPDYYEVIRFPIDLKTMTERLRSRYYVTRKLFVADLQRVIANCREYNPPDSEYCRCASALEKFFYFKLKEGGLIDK

This assay deals with Histone acetyltransferase KAT2A (Homo sapiens) (UniProt Q92830). Nature of the assay: qHTS Assay for Inhibitors of GCN5L2. The settings on record: GCN5L2 HAT assay, ThioGlo1 CoA-SH fluorescence; series mostly up to 58.9 µM; activity change, negative = inhibition: at the top concentration. From the text:
Histone acetyltransferase (HAT) enzymes transfer a […] group from acetyl-coenzyme A to the epsilon-amino group of conserved lysine residues of N-terminal histone tails. Acetylation results in charge neutralization of this positively charged amino acid, decreasing interactions with the […] backbone and making the DNA more accessible for transcription. HATs have been recognized as an emerging drug target for treatment of cancer, diabetes, asthma, chronic obstructive pulmonary disease, cardiac disease, and viral infection. Protein identified with HAT activity include the […] like 2 (GCN5L2, a.ka. Histone acetyltransferase KAT2A) which acetylates histone H3 at Lys9, 14, 18, 13, and to lesser extent histones H4 and H2B. This activates transcription of the gene by modulating chromatin structure and installing the acetyllysine recognition mark for bromodomain-containing coactivator proteins.
A quantitative high throughput screen was developed to identify small molecule inhibitors. The assay is based on the principle that it measures formation of reduced CoA with the pro-fluorescent maleimide derivative ThioGlo1 that becomes fluorescent upon reaction with the free thiol of CoA.
A large number of artifacts are expected in this primary screen, compounded by the assay format (fluorescent artifacts) and by the high top concentration tested for each substance. This BioAssay data deposition should be used with caution, and counterscreen and secondary assay validation is essential since very few actives from the primary screen are expected to be true inhibitors of GCN5L2.
[2] Yasgar, et al. Compound Management for Quantitative High-Throughput Screening. JALA. 2008 Apr;13(2):79-89.
[3] Inglese, et al. Quantitative high-throughput screening: a titration-based approach that efficiently identifies biological activities in large chemical libraries. Proc Natl Acad Sci. 1;103(31):11473-8. 2006. PMID: 16864780
NIH Molecular Libraries Probe Production Network [MLPCN]
NIH Chemical Genomics Center [NCGC]
Structural Genomics Consortium (SGC)
To each well of a 1,536w plate, 3ul of GCN5L2 (final concentration 20nM, in 50mM HEPES, 0.1mM EDTA (pH 7.5), 0.01% Tween-20 buffer) are added using a Kalypsys dispenser. Only buffer is added to some wells as a control. A Kalypsys pin-tool transferred 23nl of library compound solution in DMSO to each well, as well as the control inhibit garcinol. . Following a 15 min incubation of enzyme with compounds at room temperature, 1ul mixture of ThioGlo1 (50uM final), H3(1-25) peptide (75uM final), and Acetyl-CoA (70uM final) is added. Plates are read immediately on the ViewLux (PerkinElmer) (Ex340nm/Em540nm) for a 0 min read, incubated for 20 min at room temperature, and read again on the ViewLux with the same settings. The initial read was carried out to identify compounds that are potentially fluorescent.
As to `CC(=O)[O][Sn]([c]1ccccc1)([c]1ccccc1)[c]1ccccc1`, the Potency is 4.47 µM (active).

`CC(C)(Cc1c[nH]c2ccc(Cl)cc12)NCCOc1ccccc1OCC1CC1`: the Potency result is “inactive”.

Turning to `COc1ccc2c3c1O[C@H]1C[C@@H](O)C=C[C@@]31CCN(C)C2`, the Potency result was “inactive”.

For `C=CCN1CCC2(C)c3cc(O)ccc3CC1[C@@H]2C` (stereo not given in full), the “activity change, negative = inhibition” value is -21.9% (inactive).

Turning to `CCC(C)C(=O)O[C@@H]1C[C@@]2(C)C(c3ccoc3)OC(=O)CC23OC2(C)O[C@@]14[C@@]1(C)C(CC(=O)OC)C5(C)CC1(O)C(O)(C5OC(=O)C1(C)OC1C)C(OC(C)=O)[C@@]34O2` (stereo not given in full), the “activity change, negative = inhibition” value is -8.65% (inactive).

As for `CC(=O)Oc1ccccc1C(=O)Nc1ncc([N+](=O)[O-])s1`, the “activity change, negative = inhibition” value was -3.77% (inactive).

As for `Cc1cccc2c(CCN)c[nH]c12`, the “activity change, negative = inhibition” value is -2.68% (inactive).

Take `CCCCCCCCCCCCCC(=O)O[C@@H]1[C@@H](C)[C@@]2(O)[C@@H](C=C(CO)C[C@]3(O)C(=O)C(C)=C[C@@H]23)[C@@H]2C(C)(C)[C@]12OC(C)=O`: the “activity change, negative = inhibition” value is 2.06% (inactive).

As to `CC(C)(c1ccc(OC[C@@H]2CO2)cc1)c1ccc(OC[C@H]2CO2)cc1`, the “activity change, negative = inhibition” value was -15.6% (inactive).

`N#Cc1cc(Br)c(O)c(Br)c1`: the “activity change, negative = inhibition” value is -21.5% (inactive).

For `NCCc1c[nH]c2ccc(O)cc12`, the Potency result is “inactive and 11.2 µM (active)”.

For `CCCCC/C=C\C/C=C\C/C=C\C/C=C\CCCCCC(=O)NCCO`, the Potency entry is “inactive”.

As to `CN(C)C[C@H]1CCCC[C@]1(O)c1cccc(O)c1`, the “activity change, negative = inhibition” value is -5.12% (inactive).

As for `CN(C)[C@@H]1C(=O)C(C(N)=O)=C(O)[C@@]2(O)C(=O)C3=C(O)c4c(O)cccc4[C@@](C)(O)C3CC12` (stereo not given in full), the “activity change, negative = inhibition” value was 3.36% (inactive).

`c1ccc(N2CC[C@@]3(CCCNC3)C2)nc1`: the “activity change, negative = inhibition” value is 7.24% (inactive).

Turning to `COc1ccc(N2C(=O)/C(=C/c3ccco3)C(=O)NC2=S)cc1`, the Potency was 17.8 µM (active).

As to `CCN(CC)c1nc(C)cc(OP(=S)(OC)OC)n1`, the “activity change, negative = inhibition” value is -9.1% (inactive).

Take `CNCC[C@H](Oc1ccc(C(F)(F)F)cc1)c1ccccc1`: the Potency result is “inactive and 8.91 µM (active)”.

Turning to `CO[C@@H]1C[C@@H](C[C@H]2CC[C@H](C)[C@@H]([C@@H](C)C(=O)O)O2)O[C@]2(O[C@](C)([C@H]3CC[C@@](C)(C4OC([C@H]5O[C@@](O)(CO)[C@H](C)C[C@@H]5C)C[C@@H]4C)O3)C[C@H]2C)[C@@H]1C` (stereo not given in full), the “activity change, negative = inhibition” value is -5.57% (inactive).

`CCCN(C/C=C/I)C1CCc2ccc(O)cc2C1` (stereo not given): the “activity change, negative = inhibition” value was -0.627% (inactive).

Take `CC(C)(O)c1[se]c2ccccc2c1I`: the “activity change, negative = inhibition” value is -12% [at 88.6 µM] (inactive).

For the compound `O=C1CCc2cccc3c2N1CC3`, the “activity change, negative = inhibition” value was 7.32% (inactive).

As to `C[C@]12O[C@H](C[C@@]1(O)C(=O)O)n1c3ccccc3c3c4c(c5c6ccccc6n2c5c31)CNC4=O`, the “activity change, negative = inhibition” value was 37.3% (inactive).

For the compound `N#CC(C#N)=Cc1cc(O)c(O)c([N+](=O)[O-])c1`, the Potency entry is “inactive”.

`C[C@]12CC[C@@H]3c4ccc(O)cc4C[C@@H](CCCCCCCCCS(=O)CCCC(F)(F)C(F)(F)F)C3[C@@H]1CC[C@@H]2O` (stereo not given in full): the “activity change, negative = inhibition” value was 34.1% (inactive).

As to `N#Cc1c(Cl)c(Cl)c(Cl)c(C#N)c1Cl`, the “activity change, negative = inhibition” value was -13.8% (inactive).

On to `C[C@H]1C/C=C/[C@@H]2[C@@H]3O[C@]3(C)[C@@H](C)[C@H]3[C@H](Cc4ccccc4)NC(=O)[C@]32OC(=O)O/C=C/[C@](C)(O)C1=O`, for which the “activity change, negative = inhibition” value was 3.33% (inactive).

For `COC([CH2][Hg])CNC(=O)c1ccccc1OCC(=O)O` (stereo not given), the Potency is 0.891 µM (active).

In the case of `CN1CCCC(=C(c2cccs2)c2cccs2)C1`, the “activity change, negative = inhibition” value is -2.25% (inactive).

Consider `CC(=O)c1c(O)c(C)c(O)c(Cc2c(O)c3c(c(C(=O)/C=C/c4ccccc4)c2O)OC(C)(C)C=C3)c1O`, for which the Potency entry was “inactive and 11.2 µM (active)”.

On to `COC(=O)N1C(c2ccccc2)C1c1ccccc1` (stereo not given), for which the “activity change, negative = inhibition” value is 0.274% (inactive).

For the compound `CN[C@@H]1C[C@H]2O[C@@](C)([C@@H]1OC)n1c3ccccc3c3c4c(c5c6ccccc6n2c5c31)C(=O)NC4`, the activity change, negative = inhibition is 4.47% [at 12.7 µM] (inactive).

As for `C[C@@H]1C[C@H]2CC[C@H](O2)[C@H](C)C(=O)O[C@@H](C)C[C@@H]2CC[C@@H](O2)[C@@H](C)C(=O)O[C@H](C)C[C@H]2CC[C@H](O2)[C@H](C)C(=O)O[C@@H](C)C[C@@H]2CC[C@@H](O2)[C@@H](C)C(=O)O1`, the “activity change, negative = inhibition” value was 41.3% (inactive).

For `CC(C)C(N)C(=O)OCCOCn1cnc2c(=O)[nH]c(N)nc21` (stereo not given), the “activity change, negative = inhibition” value was -17% (inactive).

In the case of `CCCCCCCCCCCCN=C(N)N`, the “activity change, negative = inhibition” value was 0.337% (inactive).

As to `CC(C)=CCC[C@]1(C)[C@@H](CC=C(C)C)C[C@@]2(CC=C(C)C)C(=O)[C@]1(C(=O)C(C)C)C(=O)C(CC=C(C)C)=C2O`, the Potency is 28.2 µM (active).

For the compound `CCOc1ccc(S(=O)(=O)NCc2ccc3c(c2)OCO3)cc1C`, the “activity change, negative = inhibition” value was -4.01% (inactive).

Regarding `COc1ccc2[nH]cc(CCNCc3ccc(Br)cc3)c2c1`, the “activity change, negative = inhibition” value was 1.22% (inactive).

For `Nc1ccc(-c2ccc(N)c(N)c2)cc1N`, the “activity change, negative = inhibition” value is -7.25% (inactive).

As to `CC(=O)c1c(O)c(C)c(O)c(Cc2c(O)c3c(c(C(=O)/C=C\c4ccccc4)c2O)OC(C)(C)C=C3)c1O`, the Potency is 35.5 µM (active).

Consider `COc1ccc2c3c1OC1CC(O)C=C[C@@]31CCN(C)C2` (stereo not given in full), for which the “activity change, negative = inhibition” value was -3.98% (inactive).

As for `COc1ccccc1-c1[se]c2ccccc2c1I`, the “activity change, negative = inhibition” value was -12.9% (inactive).

As to `Cc1cccc2c3c(ccc12)C1=C(C(=O)C3=O)C(C)CO1` (stereo not given), the Potency was 31.6 µM (active).

Take `CCCCC/C=C\C/C=C\C/C=C\C=C\[C@H](CCCC(=O)O)OO`: the “activity change, negative = inhibition” value is 9.21% (inactive).

As to `CC[C@@H]1CN2CC[C@@H]1C[C@H]2[C@H](O)c1ccnc2ccc(OC)cc12`, the “activity change, negative = inhibition” value was -9.14% (inactive).

(Values after PubChem BioAssay AID504327 (National Center for Advancing Translational Sciences (NCATS), 2011).)
